Bioassay records (PubChem BioAssay)
AmpC nodet inh – blocks E. coli AmpC beta-lactamase in absence of detergent; AmpC nitrocefin hydrolysis, absorbance 480 nm, no detergent; Potency, µM (highest dose often 28.7 µM); hit rate 1.8% among 71,000
Target sequence (P00811 whole entry, looked up): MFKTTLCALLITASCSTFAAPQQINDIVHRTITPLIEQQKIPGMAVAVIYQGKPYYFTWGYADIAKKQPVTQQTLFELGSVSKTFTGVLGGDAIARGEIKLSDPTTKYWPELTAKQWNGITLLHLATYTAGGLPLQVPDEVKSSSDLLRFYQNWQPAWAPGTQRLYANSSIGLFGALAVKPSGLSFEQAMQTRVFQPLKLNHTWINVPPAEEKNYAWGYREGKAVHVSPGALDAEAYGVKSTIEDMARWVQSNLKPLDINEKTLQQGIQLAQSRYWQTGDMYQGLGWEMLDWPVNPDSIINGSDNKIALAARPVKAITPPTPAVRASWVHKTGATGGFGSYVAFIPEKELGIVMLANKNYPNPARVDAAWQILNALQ
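Enzyme, pH 7.0 phosphate. Compound titrations were pre-incubated with AmpC for 15 min at room temperature before nitrocefin (stock 800 uM) addition; product formation was recorded at 480 nm every 20 s for 4 min.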
SmPrx2 inh – Schistosoma mansoni Prx2 inhibition. S. mansoni Prx2 activity coupled to TGR/GSH (TGR is thioredoxin glutathione reductase), NADPH fluorescence loss, qHTS. Potency, µM. hit rate 0.07% among 65,000. AID 448
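Prx2 activity was followed as the loss of NADPH fluorescence (ex 365/em 450 nm), read every 30 sec for 8 min after H2O2 start. The enzyme mix (50 nM Prx2, 25 nM TGR, GSH, NADPH; pH 7.4 phosphate buffer) was incubated with compound for 15 min at room temperature first.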
AmpC inh det – AmpC beta-lactamase inhibition, detergent assay; purified AmpC, nitrocefin hydrolysis with detergent; hit rate 0.09% among 71,000; P00811; Potency, µM (highest dose often 28.7 µM); AID 584; active means well fitted curve in the direction sought with a large enough effect; inconclusive means small, poorly fitted or top-dose-only effect
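E. coli AmpC (5.3 nM) in 20 mM phosphate pH 7.0 with 0.01% Triton X-100, preincubated 15 min RT with compound; nitrocefin (2 uL of 800 uM stock) hydrolysis followed by 480 nm absorbance every 20 s over 4 min.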
Anthrax LT inh – blocks cellular internalization of anthrax lethal toxin; Cells, anthrax lethal toxin internalization, FRET ratio (460/530); Potency, µM (titrated, usually from 40 µM), most hits filed as inhibitors; hit rate 0.67% among 70,000; AID 912; further: nearly all actives have a fitted effect of over 50% in size
Numbers stand for hits; - = inactive; ? = inconclusive; . = no result given; [ ] = remark or other dose. In the library only some 2.4% were active in any assay of this set; here they are far more common. Unless noted, the call rests on the fitted dose curve.

SMILES | AmpC nodet inh | SmPrx2 inh | AmpC inh det | Anthrax LT inh
COc1ccccc1CNC(=O)c1cc2c(=O)n(C)c3ccccc3c2n1C | 4µM[single pt active] | - | - | -
CCN1CCN(CCNC(=O)C2CCCN(Cc3nc(-c4cccc(Cl)c4)oc3C)C2)CC1 (stereo not drawn) | - | - | - | 4µM
CCCSc1nc(C)c(-c2csc(C(C#N)=C3CCCC3)n2)cc1C#N | 13µM | - | - | -
CCOC(=O)c1c(NC(=O)c2noc3c2CCCC3)sc2c1CCCC2 | - | - | - | -
CC(C)(C)c1ccc(/C=C/C(=O)Nc2ccc3c(c2)OCCO3)cc1 | . | . | . | 4µM
O=c1c(-c2ccc(Cl)cc2)coc2c(CN3CCOCC3)c(O)ccc12 | - | . | - | 6.3µM
COC(=O)c1ccc(O)c(Sc2cc(C(=O)OC)ccc2O)c1 | - | - | - | -
CCc1ccccc1N1CSC2=C(C#N)C(c3ccccc3F)CC(=O)N2C1 (stereo not drawn) | 12.6µM[single pt active] | . | - | -
CC(C)c1cc(C(=O)Nc2cc(Cl)ccc2O)no1 | - | - | - | ?
CCN1CCN(C(=O)c2cc3c(s2)-c2ccccc2S(=O)(=O)C3)CC1 | 3.98µM[single pt active] | - | - | -
CCOC(=O)c1cc2sccc2n1CC(=O)N1c2ccccc2CC1C (stereo not drawn) | 16µM[single pt active] | - | - | -
Cc1ccc(-c2noc(CN3C(C)CCCC3C)n2)cc1 (stereo not drawn) | 4µM[single pt active] | - | - | -
Cc1cc(NC(=O)CSc2nc(-c3ccc(F)cc3)cs2)no1 | - | - | - | -
COc1ccc(C(=O)N2CCC[C@@]3(CCN(Cc4ccccc4OC)C3)C2)cc1 | - | - | - | -
CCCn1c(Nc2nc3ccccc3n2C)nc2ccccc21 | - | - | - | 6.3µM
CC(C)(C)n1nc2c(c1NC(=O)COc1ccc(Cl)cc1)CSC2 | 13µM | - | - | ?
Cc1ccc(-n2ncc3c(=O)[nH]c(SCC(=O)N4CCOCC4)nc32)cc1 | - | - | - | -
O=C(Nc1nc(-c2cccs2)c(-c2ccccc2)s1)c1ccco1 | - | - | - | 13µM
CCCc1cc(C(=O)Nc2cc(Br)ccc2O)no1 | 16µM[single pt active] | - | - | ?
N#CC(C#N)=NNc1ccc(OC(F)(F)F)cc1 | . | . | . | 0.5µM
CCCCC1CCC(/C(N)=N/O)CC1 (stereo not drawn) | - | - | - | -
CCOC(=O)N1CCN(c2c(NCc3ccccc3OC)c(=O)c2=O)CC1 | 4µM[single pt active] | - | - | ?
CCOC(=O)C1CCN(C(=O)CN(c2ccc(OC)cc2)S(=O)(=O)c2c(C)noc2C)CC1 | - | - | - | -
Cn1c(-c2cccc(Br)c2)cnc1NCc1cccnc1 | - | - | - | -
O=c1[nH]c(=O)n(Cc2ccc(F)cc2)c(O)c1C=NCC1CCCO1 (stereo not drawn) | - | - | - | -
SMILES | AmpC nodet inh | SmPrx2 inh | AmpC inh det | Anthrax LT inh
CN1CCN(CCCNC(=O)c2cc3c(=O)n(C)c4ccccc4c3s2)CC1 | - | - | - | 10µM
Cc1ncc[nH]1 | - | . | - | -
O=C(NC1CCCCCC1)C1CCN(S(=O)(=O)c2cccc3cccnc23)CC1 | - | - | - | -
CCCc1cc(C(=O)Nc2ccc(C)cc2)no1 | 4µM[single pt active] | - | - | ?
COc1ccc(OC)c(NC(=O)c2cc(S(=O)(=O)NCc3ccco3)ccc2F)c1 | - | - | - | ?
COc1ccccc1NC(=O)Cn1nnc(-c2ccccc2NC(=O)c2ccco2)n1 | - | - | - | -
CCCCNC(=O)CCn1c(=O)c2ccccc2n(CC(=O)Nc2ccccc2OCC)c1=O | - | - | - | -
CCN1C(=O)C(CC(=O)NCc2ccc(Cl)cc2)N(CC)C1=O (stereo not drawn) | - | - | - | -
COc1ccccc1NC(=O)Cn1nnc(-c2ccccc2NC(=O)c2cccs2)n1 | 7.9µM | - | - | -
COc1cc(-c2nc(Cc3ccccc3Cl)no2)cc(OC)c1OC | - | - | - | -
O=C(O)c1ccc(C2SCC(=O)N2Cc2ccccc2)cc1 (stereo not drawn) | - | - | - | -
CCOC(=O)N1CCc2c(sc(NC(=O)c3ccc(Cl)s3)c2C(N)=O)C1 | - | - | - | 5µM
O=C1NCCCc2nonc21 | - | - | - | -
COc1ccc(C2CC(c3ccccc3C)n3nc(N)nc3N2)cc1 (stereo not drawn) | 4µM[single pt active] | - | - | -
COCCNC(=O)Cn1nc(C)c2ccccc2c1=O | - | - | - | .
Cc1ccc(C(=O)COC(=O)c2ccc(Br)o2)cc1C | - | . | - | -
CN(CC(=O)Nc1ccc(Cl)cc1)S(=O)(=O)c1cccc2cccnc12 | - | - | - | 7.9µM
Cn1cccc1C(=O)Nc1nc(-c2ccccn2)cs1 | - | - | - | -
CC(C)OC(=O)c1nnc(Cc2ccc(F)cc2)o1 | - | - | - | -
CC(C)(/C=N/O)/[N+]([O-])=C/C=[N+](\[O-])C(C)(C)/C=N/O | - | - | - | -
N[C@@H](C(=O)O)[C@H](O)C(=O)O | - | - | - | -
O=C(CCCn1c(=O)c2sccc2n(Cc2cc(=O)n3ccccc3n2)c1=O)NCc1ccco1 | 4µM[single pt active] | - | - | -
CO[C@]1(NC(=O)C2SC(=C(C(N)=O)C(=O)O)S2)C(=O)N2C(C(=O)O)=C(CSc3nnnn3C)CS[C@H]21 (stereo partly drawn) | ? | - | 2µM | 0.5µM
CC(C)C[C@H](N)c1nnc(S(=O)(=O)Cc2ccc(F)cc2)o1 | 2.5µM | - | 2.5µM | ?
O=C(Nc1nc(-c2ccccc2)cs1)c1cccs1 | - | . | - | 10µM
SMILES | AmpC nodet inh | SmPrx2 inh | AmpC inh det | Anthrax LT inh
CCn1c2ccccc2c2nnc(SCc3ccccc3)nc21 | 4µM[single pt active] | - | - | ?
CCOC(=O)N1CCC(NC(=O)C2CCCN(Cc3nc(-c4cccc(Cl)c4)oc3C)C2)CC1 (stereo not drawn) | - | - | - | ?
O=C(Cc1ccccc1)Nc1nc(-c2cccs2)cs1 | ? | - | - | ?
COc1cccc(-c2cnc(NCc3cc(Cl)ccc3O)n2C)c1 | 13µM | - | - | ?
Cc1n[nH]c(C)c1S(=O)(=O)N1CCCC(C(=O)NCc2cccs2)C1 (stereo not drawn) | - | - | - | -
Cc1cccc(-n2ncc3c(NCc4ccccn4)ncnc32)c1 | - | - | - | -
CCN(CC)S(=O)(=O)N1CCC(C(=O)NC2CCCC2)CC1 | - | - | - | -
Cn1nnnc1SCC1=C(C(=O)O)N2C(=O)[C@@H](NC(=O)[C@@H](O)c3ccccc3)[C@@H]2SC1 | - | - | - | -[3.58 µM]
O=C(Nc1nnc(COc2ccccc2)s1)c1ccco1 | - | - | - | -
O=C1c2ccccc2C(=O)N1CCCSc1nc2ccccc2o1 | - | - | - | -
O=C(NCc1ccccc1)c1noc2c1CCCC2 | - | - | - | -
Cc1cc(CN2CCN(CCC#N)CC2)c(O)c(C2(C)CCCCC2)c1 | - | - | - | 13µM
O=C(Nc1ccccc1)Nc1ccc(S(=O)(=O)N2CCCCC2)cc1 | - | - | - | ?
CCOc1ccc(-c2nnc(SCC(=O)N3CCN(c4ccccc4)CC3)o2)cc1 | - | - | - | -
CC1CCN(c2nnc(N3CCC(C)CC3)c3ccccc23)CC1 | 3.2µM[single pt active] | - | - | -
CN1CCN(C(=O)c2cc3c(s2)-c2ccccc2S(=O)(=O)C3)CC1 | 3.98µM[single pt active] | - | - | -
CCCCSc1nc2c(cc1C#N)CCC2 | - | - | - | -
Cc1ccc(CCNC(=O)C2CCCN(S(=O)(=O)c3cnc[nH]3)C2)cc1 (stereo not drawn) | - | - | - | -
O=C(CCCSc1nc2ccccc2s1)NC1=NCCS1 | - | - | - | -
